# TEAD-YAP inh: TEAD-YAP interaction inhibition, primary screen, TEAD-YAP interaction inhibitor project, luminescence, HEK-TIYL cells | TEAD-Gal4/YAP UAS-luciferase luminescence | inhibition, % at 9.12 µM | hit rate 1.4% among 640,000; in the data active = inhibition above about 32%;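 note: 0% = median of test compound wells and 100% = reference inhibitor wells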
# FBW7 act: FBW7 E3 ligase activators, primary screen, biochemical, AlphaScreen, human | normalized activity (activation), % at 26.1 µM | AID 1259310, 2017 | F-box/WD repeat-containing protein 7 (Homo sapiens), Q969H0 | hit rate 0.13% among 650,000 | AlphaScreen FBW7–phospho-cyclin E peptide binding, activator screen; in the data active = normalized activity above about 1.9%;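 note: purified mutant Fbw7 with reduced substrate affinity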
# Target sequence (Q969H0 whole entry, looked up): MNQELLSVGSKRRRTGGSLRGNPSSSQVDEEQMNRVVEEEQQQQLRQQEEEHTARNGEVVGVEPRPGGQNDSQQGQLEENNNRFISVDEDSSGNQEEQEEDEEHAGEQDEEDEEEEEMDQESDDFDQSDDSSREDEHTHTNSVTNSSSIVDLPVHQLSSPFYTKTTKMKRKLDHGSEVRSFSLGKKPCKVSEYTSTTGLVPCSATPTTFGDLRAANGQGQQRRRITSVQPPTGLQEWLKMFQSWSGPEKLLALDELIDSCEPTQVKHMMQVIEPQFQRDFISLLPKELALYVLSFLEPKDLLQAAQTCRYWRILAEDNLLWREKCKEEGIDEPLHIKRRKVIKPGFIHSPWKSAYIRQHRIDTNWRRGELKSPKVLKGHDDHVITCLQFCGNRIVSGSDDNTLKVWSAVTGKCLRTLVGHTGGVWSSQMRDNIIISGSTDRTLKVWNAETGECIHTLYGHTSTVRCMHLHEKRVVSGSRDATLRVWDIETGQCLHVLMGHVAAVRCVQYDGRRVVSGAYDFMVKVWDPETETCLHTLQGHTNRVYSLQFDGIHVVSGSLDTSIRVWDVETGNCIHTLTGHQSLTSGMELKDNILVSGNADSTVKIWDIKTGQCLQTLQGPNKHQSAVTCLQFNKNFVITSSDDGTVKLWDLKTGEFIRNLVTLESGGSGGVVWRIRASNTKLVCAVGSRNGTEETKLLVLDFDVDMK
# MITF inh: MITF inhibitors, primary screen, biochemical, AlphaScreen, human. Microphthalmia-associated transcription factor (Homo sapiens), O75030. AlphaScreen MITF homodimerization, bead proximity signal. inhibition, % at 2.6 µM. hit rate 0.91% among 650,000; in the data active = inhibition above about 50%;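 note: 0% = vehicle wells with protein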
# GPR151 ag: activators of human GPR151, primary screen, cell-based, PathHunter beta-arrestin, luminescence. PathHunter beta-arrestin GPR151 cells. activation, % at 11.2 µM. AID 1508602, 2020. hit rate 1% among 650,000; in the data active = activation above about 4.9%;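 note: 0% = median of compound wells and 100% = cells with positive control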
# GPR151 conf act: GPR151 activators, triplicate retest, confirmation, cell-based, PathHunter beta-arrestin, luminescence. shares compounds with GPR151 ag. 6,700 tested, under 10 active. GPR151 PathHunter beta-arrestin cells, 90 min; % of EA-reagent control over plate median. activation, % at 11.2 µM;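 active = mean percent activation across replicates above the confirmation screen cutoff of 4.91%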
# GPR119 ag: GPR119 activators in beta-arrestin cells, counter-screen for GPR151 activator project, cell-based, PathHunter beta-arrestin, luminescence, triplicate; activation, % at 11.2 µM; AID 1508611, 2020; hit rate 0.3% among 6,700; shares compounds with GPR151 ag; 90 min; 0 = compound-well median, 100 = enzyme-acceptor control;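 active = mean percent activation in the counterscreen above 29.09%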;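 note: counterscreen on off-target GPR119 to flag nonselective hits from the GPR151 activator screen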
# * hit, by the source's call; . = no result given; ! = a repeat was not active. Most compounds without a hit are left out; they make up all but 3.5% or so of the library.
SMILES,TEAD-YAP inh,FBW7 act,MITF inh,GPR151 ag,GPR151 conf act,GPR119 ag
Cc1nc(SCC(=O)N(C)c2ccccc2)c(C#N)c(C)c1Cl,2,1,14,-1,.,.
O=S(c1cc(Cl)cc(Cl)c1O)c1cc(Cl)cc(Cl)c1O,-6,0,7,6.9*,1,4
O=C1CCCN1CCCNc1nc2ccccc2c2nc(-c3cccnc3)nn12,20,0,10,6.3*,1,15
COc1ccc2c(-c3ccccc3)cc3nnnn3c2c1,-4,0,7,5.3*,0,-7
COc1ccccc1OCC(=O)Nc1ccc(C)c(F)c1,-32,0,-5,-1,.,.
COc1ccccc1-n1c(=O)[nH]c2c(C(N)=O)nc(-c3cccc(F)c3)nc21,-1,0,6,1,.,.
NC(=Nc1ccc(N)cc1)c1nonc1N,6,0,10,1,.,.
CCC1CCCCN1C(=O)c1sc2ncn(CC(=O)N3CC(C)CC(C)C3)c(=O)c2c1C (stereo not drawn),6,0,-16,-1,.,.
O=C(/C=C/Nc1cccc(Br)c1)c1cccs1,-55,0,-10,-1,.,.
c1ccc(Oc2ccc(-c3[nH]c(-c4ccccc4)nc3-c3ccccc3)cc2)cc1,0,0,5,5.3*,1,5
O=C(O)c1ccc(/C=N/c2ncn[nH]2)cc1,5,0,-5,0,.,.
CN(C)c1nc(Nc2ccc(F)cc2)c2cnn(C)c2n1,-3,0,2,2,.,.
CCCCNCCOCCOc1c(C)cccc1Cl,11,0,46,4,.,.
CCOC(=O)C1=C(C)N=C2SCC(=O)N2C1c1cccc2ccccc12 (stereo not drawn),-5,1,-10,7.6*,-1,-6
CCOc1ccc(C(=O)N(CCCO)Cc2cc3cc(C)ccc3[nH]c2=O)cc1,4,0,9,0,.,.
CC(NS(=O)(=O)c1ccc2c(c1)NC(=O)CC(=O)N2)c1ccccc1 (stereo not drawn),-1,0,-7,8.3*,1,12
O=C(Cn1cncn1)c1ccc(Cl)cc1,-4,0,0,7.8*,-1,-2
CC(=O)c1[nH]c(C)c(C(C)=O)c1C,-6,0,-6,-1,.,.
CN1C(=O)c2cccc3c(S(=O)(=O)Nc4cccc(Br)c4)ccc1c23,6,0,-8,-1,.,.
CCc1cccc(NC(=O)C2CCCN2S(=O)(=O)c2ccc3c(c2)CCC(=O)N3)c1 (stereo not drawn),4,0,-8,-1,.,.
COc1ccc2nc(N3CCC(C(=O)N4CCCC4)CC3)sc2c1,-27,0,-7,6.9*,0,1
COCCNC(=O)/C(C#N)=C/C=C/c1ccccc1,-14,0,6,6.0*,3,0
CCOCCOC(=O)C1=C(C)NC2=C(C(=O)CC(c3ccc(Cl)cc3)C2)C1c1ccc(Cl)cc1 (stereo not drawn),17,0,-1,7.4*,-1,-4
CC1=C(C#N)C(c2ccc(C(C)C)cc2)C(C#N)=C(C)N1,4,0,-3,9.9*,0,11
O=C(c1ccccc1)N1CCN(c2nc3ccccc3s2)CC1,-20,0,2,0,.,.
SMILES,TEAD-YAP inh,FBW7 act,MITF inh,GPR151 ag,GPR151 conf act,GPR119 ag
c1ccc(-n2cnc3c(Nc4ccc5c(c4)OCO5)nc(Nc4ccncn4)nc32)cc1,-39,0,-3,0,.,.
Cc1ccnc(NS(=O)(=O)c2ccc([N+](=O)[O-])cc2)n1,-21,0,-3,7.5*,0,-13
C=CCn1c(SCC(=O)Nc2cccc([N+](=O)[O-])c2)nnc1-c1ccccc1O,31,0,-8,1,.,.
O=C(N/N=C/c1ccncc1)C1CC1(c1ccccc1)c1ccccc1 (stereo not drawn),-18,0,-25,5.9*,0,8
COc1cccc(C(=O)COC(=O)c2cccc(NC(=O)c3ccccc3)c2)c1,-4,0,-3,6.1*,0,-7
Cc1ccc(S(=O)(=O)Nc2cc(SCC(=O)O)c(O)c3ccccc23)c(C)c1,-19,0,12,-1,.,.
Cc1oc(-c2ccc(Cl)cc2)nc1CSCC(=O)NC1CC1,-1,-1,3,1,.,.
CC(=O)c1ccc(NC(=O)CN2CCN(Cc3nc4ccccc4n3C)CC2)cc1,-3,0,1,6.3*,0,-3
CC(C)n1c(Nc2cnccn2)nc2c(Nc3ccccc3)ncnc21,20,0,-3,-1,.,.
CC1(C(=O)NNC(=O)Nc2cccc([N+](=O)[O-])c2)CC1(Cl)Cl (stereo not drawn),1,0,7,6.4*,0,-1
Cc1nc(NC(=O)c2ccc(Cl)c([N+](=O)[O-])c2)sc1C,-8,0,-5,0,.,.
COC(=O)c1ccc(C(=O)OC)c(NS(=O)(=O)c2ccc(OC)c(Cl)c2Cl)c1,-6,1,12,9.5*,1,-14
O=C(NCc1ccco1)/C(=C/c1ccc(Cl)cc1)NC(=O)c1ccco1,-2,0,1,5.7*,0,3
COc1ccccc1N1CCN(C2CCCN(Cc3cccn3-c3cccnc3)C2)CC1 (stereo not drawn),4,0,4,7.5*,0,4
CCC1CCCCN1S(=O)(=O)c1ccc(OC)cc1 (stereo not drawn),7,0,4,0,.,.
C=CCN1C(=O)C(CC(=O)Nc2cccc(C(C)=O)c2)SC1=Nc1ccc(OC)cc1 (stereo not drawn),5,0,-4,5.7*,0,0
Oc1ccc(CCNc2nc(Nc3ncccn3)nc3c2ncn3-c2ccccc2)cc1,15,0,19,-1,.,.
Cc1cc2nc(-c3cc(NC(=O)c4cccnc4)ccc3Cl)oc2cc1C,-9,0,-3,5.3*,0,13
Cc1nc(NCCCN2CCOCC2)c2c3c(sc2n1)CCC3,9,0,9,0,.,.
O=C1NN(c2ccc(F)cc2)C(=O)/C1=C\c1cccc(Cl)c1Cl,-4,0,-13,5.4*,2,3
COc1ccc(/C=N/NC(=O)COc2ccc(C)cc2)cc1O,-6,0,7,0,.,.
CC(=O)c1ccc(OCC(O)CN2CCCCC2C)cc1 (stereo not drawn),0,0,-22,5.2*,-1,-12
CCCONC(=O)Nc1ccccc1C,-9,0,-4,0,.,.

# Screening data from PubChem.
